Columns and labels:
Assay in all cases: PBM binding z-score (relative to random genomic background probes); higher = stronger binding; sequences stand for … in GC…GCGATTGACAGCGTAGAATGAAGG
[1] = test system: FXR:RXRa (NR concentration 270 nM, RXRa partner concentration 90 nM)
Outline: (§1)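 Custom Agilent 4×180K protein-binding microarrays carried double-stranded probes, each with a 34-nt variable region. These regions held direct-repeat seeds, single-nucleotide variants, half-site ablations and random human genomic background sequences. Ligand-free nuclear receptor dimers were incubated on the arrays for 1 h, antibodies against each partner (one per run) detected binding, and scanned fluorescence was regression-normalized. Binding z-scores take the random background probes as reference.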

[2] = test system: LXRa:RXRa (NR concentration 270 nM, RXRa partner concentration 90 nM)
Outline: as §1

[3] = test system: LXRa homodimer (NR concentration 270 nM)
Outline: as §1

[4] = test system: LXRb:RXRa (NR concentration 270 nM, RXRa partner concentration 90 nM)
Outline: as §1

[5] = test system: LXRb homodimer (NR concentration 270 nM)
Outline: as §1

[6] = test system: PPARa:RXRa (NR concentration 270 nM, RXRa partner concentration 90 nM)
Outline: as §1

[7] = test system: PPARg:RXRa (NR concentration 180 nM, RXRa partner concentration 90 nM)
Outline: as §1

[8] = test system: PPARg:RXRa 270nM:90nM, anti-RXR (NR concentration 270 nM, RXRa partner concentration 90 nM)
Outline: as §1

[9] = test system: PPARg:RXRa 30nM:10nM, anti-RXR (NR concentration 30 nM, RXRa partner concentration 10 nM)
Outline: as §1

[10] = test system: PPARg:RXRa 90nM:30nM, anti-RXR (NR concentration 90 nM, RXRa partner concentration 30 nM)
Outline: as §1

[11] = test system: PPARg:RXRa DBDmut IVT, anti-RXR (DBD mutation: RXRa K156A/R161A, NR concentration 270 nM, RXRa partner concentration 90 nM)
Outline: as §1

[12] = test system: PPARg:RXRa IVT, anti-PPARg (NR concentration 270 nM, RXRa partner concentration 90 nM)
Outline: as §1

[13] = test system: PPARg DBDmut:RXRa IVT, anti-PPARg (DBD mutation: PPARg1 K132A/R137A, NR concentration 270 nM, RXRa partner concentration 90 nM)
Outline: as §1

[14] = test system: PPARg DBDmut IVT, anti-PPARg (DBD mutation: PPARg1 K132A/R137A, NR concentration 270 nM)
Outline: as §1

[15] = test system: PPARg homodimer (NR concentration 180 nM)
Outline: as §1

[16] = test system: PXR:RXRa (NR concentration 270 nM, RXRa partner concentration 90 nM)
Outline: as §1

[17] = test system: PXR homodimer (NR concentration 270 nM)
Outline: as §1

[18] = test system: RARa:RXR (NR concentration 270 nM, RXRa partner concentration 90 nM)
Outline: as §1

[19] = test system: RARa homodimer (NR concentration 270 nM)
Outline: as §1

[20] = test system: RARb:RXRa (NR concentration 270 nM, RXRa partner concentration 90 nM)
Outline: as §1

Sequence	PBM binding z-score [1]	PBM binding z-score [2]	PBM binding z-score [3]	PBM binding z-score [4]	PBM binding z-score [5]	PBM binding z-score [6]	PBM binding z-score [7]	PBM binding z-score [8]	PBM binding z-score [9]	PBM binding z-score [10]	PBM binding z-score [11]	PBM binding z-score [12]	PBM binding z-score [13]	PBM binding z-score [14]	PBM binding z-score [15]	PBM binding z-score [16]	PBM binding z-score [17]	PBM binding z-score [18]	PBM binding z-score [19]	PBM binding z-score [20]
AGCACGAGGGCAATGAGTTGATAGCACGGGTGGC	0.125	0.129	-0.673	-0.297	-0.733	0.58	0.928	-0.00435	-0.788	-0.265	1.23	0.791	-0.0946	-0.486	-0.285	1.56	5.64	0.00535	-0.029	2.14
TCATATAGGCAAACAGGTGAAAGTCCGTAAGTTA	0.489	0.602	-0.0652	0.614	-0.318	1.33	0.726	2.34	3.4	2.91	2.62	1.42	0.461	0.241	0.782	0.517	0.177	0.939	0.994	0.119
CCTTACGTGTCACTCCAGGTTATAGCATCGGAGT	1.96	5.55	2.04	1.89	1.05	0.862	0.466	0.288	-0.302	-0.0102	1.84	1.44	0.74	0.788	1.64	1.44	0.593	0.864	1.76	1.16
CGAAGTAGGTCAAGGACAGTGAATCTCCGCACGC	3.88	2.75	0.0941	1.82	-0.179	5.28	8.14	6.95	4.62	6.44	8.4	8.73	5.06	1.85	2.14	1.39	-0.253	2.46	0.686	3.95
CGAGCTAGGTCAAGGACAGTGAATCTCCGCACGC	3.4	2.03	-0.283	1.22	-0.582	3.06	2.07	2.14	0.109	1.07	3.38	2.99	-0.96	-1.07	1.61	1.01	-0.22	2.02	0.121	3.74
AGAACGAGGGCAACGAGTTGATAGCACGGGTGGC	0.357	0.068	-0.499	-0.258	-0.674	1.59	1.67	1.29	0.0508	0.609	3.47	3.2	0.361	-0.0508	-0.253	1.49	3.88	0.217	-0.868	2.23

Reference: the supplement of paper PMC6555819
